The results in this text go back to PubChem BioAssay (EPA / NIEHS).

Records with an inconclusive call do not appear. Activity calls are given as the source filed them. How the source made its calls: active means hit-call score of the fitted dose curve at least 0.9, where 1 is the maximum; inconclusive means response in the unintended direction; inactive means score below 0.9.

The term AC50 denotes the midpoint of the concentration-response curve, whichever way the signal moves.

In this test the target is Retinoic acid receptor RXR-alpha (Homo sapiens) (UniProt P19793). Nature of the test: ATG_RXRa_TRANS: Attagene TRANS-FACTORIAL HepG2 Assay for human Retinoid X Receptor alpha (RXRa) (AID 2283012). The gist of the method: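 Cells (HepG2) carried transiently transfected GAL4-responsive reporter units. Following a 24 h chemical incubation, reporter mRNA induction was read via RT-PCR fragment analysis; DMSO served as negative control and baseline.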
Sequence of Retinoic acid receptor RXR-alpha (Homo sapiens) (P19793 whole entry, looked up, the tested form may be a part): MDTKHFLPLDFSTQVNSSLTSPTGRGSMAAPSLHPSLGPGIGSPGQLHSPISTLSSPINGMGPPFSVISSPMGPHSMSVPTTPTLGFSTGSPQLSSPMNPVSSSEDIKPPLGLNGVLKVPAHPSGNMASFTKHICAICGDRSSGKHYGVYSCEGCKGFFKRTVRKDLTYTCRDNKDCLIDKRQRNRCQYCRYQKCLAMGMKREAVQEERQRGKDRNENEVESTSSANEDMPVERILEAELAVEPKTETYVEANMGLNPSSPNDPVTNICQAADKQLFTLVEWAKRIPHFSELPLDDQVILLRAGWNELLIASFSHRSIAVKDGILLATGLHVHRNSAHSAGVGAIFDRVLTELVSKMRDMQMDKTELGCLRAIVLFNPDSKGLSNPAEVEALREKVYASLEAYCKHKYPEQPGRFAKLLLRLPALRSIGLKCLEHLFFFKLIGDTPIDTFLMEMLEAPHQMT
For the compound `CCCC(C)C(O)CC` (centres undefined), the compound was called inactive.
`COc1cc(CCC(C)=O)ccc1O`: the outcome was inactive.
`COC(=O)c1ccc(C)cc1C1=NC(C)(C(C)C)C(=O)N1` (centres undefined) (tested in a mixture with another compound): the compound was classed as inactive.
Consider `CCCC[O][Al]([O]CCCC)[O]CCCC`, for which the result was inactive.
Take `CCCCCCC(=O)c1ccccc1`: the compound was called inactive.
With `CCc1ccc(O)cc1`, the compound was classed as inactive.
As to `CC(=O)CC(=O)Nc1ccc(C)cc1C`, the compound was classed as inactive.
Same read-out and setting: the same measure for `COC(C)(C)CCCC(C)CC=O` (centres undefined): “inactive”.
For the compound `CCOCCOCCOCC`, the outcome was inactive.
The same measure, in the same setting: the same measure for `CC(=O)C(C)O` (centres undefined): “inactive”.
Regarding `COc1ccccc1[N+](=O)[O-]`, the call was inactive.
Turning to `O=C(O)CCCCCCCCCCCC(=O)O`, the outcome was inactive.
Still for that read-out and setting: to `CCO/C=C1\N=C(c2ccccc2)OC1=O` belongs “inactive”.
On to `CCC(=O)O[C@@H]1C[C@H]2CC[C@]1(C)C2(C)C`, for which the compound was called inactive.
With `O=C(O)c1cccnc1C(=O)O`, the compound was called inactive.
Still for that read-out and setting: the same measure for `CCCCCCOCCOCCO`: “inactive”.
As to `CSc1c(Cl)c(Cl)c(Cl)c(Cl)c1Cl`, the AC50 was 27.3 µM (active).
Consider `O=C1OC(=O)c2c(Br)c(Br)c(Br)c(Br)c21`, for which the result was inactive.
For `CC(=O)O[C@@H]1CC2CCC1(C)C2(C)C` (some centres undefined), the compound was called inactive.
In the case of `O=c1[nH]c(=O)c2cn[nH]c2[nH]1`, the compound was called inactive.
Take `Cc1ccc(N)c(S(=O)(=O)O)c1`: the call was inactive.
Still for that read-out and setting: to `CN(C)c1ccncc1` belongs “inactive”.
On to `CCCN(CCC)S(=O)(=O)c1ccc(C(=O)O)cc1`, for which the call was inactive.
Still for that read-out and setting: to `COC(=O)c1ccc(OC)cc1` belongs “inactive”; to `CCC1(C)NC(=O)NC1=O` (centres undefined), “inactive”.
Take `Cc1c(OCC(F)(F)F)ccnc1CS(=O)c1nc2ccccc2[nH]1` (centres undefined): the outcome was inactive.
Same read-out and setting: the same measure for `O=C1NC2NC(=O)NC2N1` (centres undefined): “inactive”; for `COCCc1ccc(OCC(O)CNC(C)C)cc1` (centres undefined): “inactive”; for `COCCOCCOCCO`: “inactive”.
As to `CCCCCCC(O)CCCCCCCCCCC(=O)O` (centres undefined), the result was inactive.
Take `CCN(CCC#N)c1ccc(N=Nc2ccc([N+](=O)[O-])cc2)cc1`: the compound was called inactive.
Same read-out and setting: the same measure for `O=C(O)CCCCCCCCC(=O)O`: “inactive”; for `OCC#CCO`: “inactive”; for `N#Cc1cscn1`: “inactive”.
In the case of `CCCCCc1ccco1`, the compound was classed as inactive.
On the same count and under the same terms, the same measure for `C=CCN(CC=C)CC=C`: “inactive”; for `Nc1ccc(Cl)c([N+](=O)[O-])c1`: “inactive”; for `C=C1CC[C@H](O)C/C1=C/C=C1\CCC[C@]2(C)[C@@H]([C@H](C)/C=C/[C@H](C)C(C)C)CC[C@@H]12`: “inactive”.
`C=Cc1ccc(C(C)(C)C)cc1`: the call was inactive.
